Data as given in PubChem BioAssay (NCATS).
Results filed as inconclusive are left out. Activity calls are given as the source filed them. Unless noted, calls come from the whole dose curve; as a rule, active = well fitted curve in the direction sought with a large enough effect; inconclusive = small, poorly fitted or top-dose-only effect, or another doubt; inactive = no such curve, though single readings can be large; an effect the other way counts as inactive or inconclusive.

How the values were obtained:
[1] = target: Lysosomal acid glucosylceramidase (Homo sapiens) (UniProt P04062); assay: Glucocerebrosidase-p2 (AID 348; in the data active = potency below about 10 µM; note: potency is the fitted concentration of half-maximal effect); details: purified GBA, blue fluorogenic substrate, 40 min
Method in brief: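 Normal human glucocerebrosidase (0.2 nM) with blue fluorogenic substrate (80 uM final) in citrate/phosphate pH 5.9 with 10mM sodium taurocholate, 0.01% tween-20; 40 min RT, NaOH/glycine stop; fluorescence Ex 365/Em 440; AC50 from a titration from 0.6 nM upwards.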

[2] = AP1 Signaling Pathway (AID 357; active = well fitted curve in either direction with a large enough effect, not every such curve was filed as active;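 note: ME-180 reporter cells stimulated with EGF at its EC50 level; % is set by controls: 0 for no effect and ±100 for the full control effect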); details: ME-180 AP-1-bla reporter, EGF-induced, beta-lactamase ratio, 5 h; at 7.69 µM (top of the series) unless noted
Method in brief: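 Modulation of EGF-driven AP-1 transcription was assessed with a beta-lactamase reporter in ME-180 cells. Compound and EC50 EGF were co-incubated 5 hours at 37 °C before 2.5-hour CCF4 loading at room temperature and dual-emission reading.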

[3] = target: Cytochrome P450 1A2 (Homo sapiens) (UniProt P05177); assay: p450-cyp1a2 (AID 410; calls by dose curve; note: potency is the fitted concentration of half-maximal effect)
Method in brief: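 Luminescent demethylation readout: Luciferin-ME (100uM, equal to Km) turned over by 20nM CYP1A2 for 60 min at room temperature after NADPH regeneration addition, following 10 min compound preincubation. Normalization used 57 uM furafylline as full inhibition.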

[4] = target: Glucocorticoid receptor (Homo sapiens) (UniProt P04150); assay: GR-GFP Redistribution (AID 450;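 active = compounds whose dose series gives a full or clear partial fitted curve of increased nuclear translocation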; note: potency is the fitted concentration of half-maximal effect); details: U2OS GR-GFP nuclear translocation, laser cytometry, 2 h
[5] = target: Glucocorticoid receptor (Homo sapiens) (UniProt P04150); assay: GR-EFC Redistribution (AID 451; calls by dose curve; note: potency is the fitted concentration of half-maximal effect); details: CHO-K1 GR-EFC translocation, beta-gal luminescence, 2 h
Method in brief: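 Translocation of GR-ED fusion to nuclear EA restores b-gal, read by luminescence after 1 h room-temperature detection. Engineered CHO-K1 biosensor cells, 1,000/well, exposed 2 h at 37 C to titrations up to 46 uM final.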

[6] = target: Mitogen-activated protein kinase 10 (Mus musculus) (UniProt Q61831); assay: JNK3 AlphaScreen Assay (AID 530; active = well fitted curve in either direction with a large enough effect, not every such curve was filed as active;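 note: kinase came from lysate of stimulated human HepG2 cells; signal reports phosphorylation of biotinylated GST-cJun 1-79 at Ser73 with 10 µM ATP; % is set by controls: 0 for no effect and ±100 for the full control effect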)
Method in brief: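 qHTS titrations with 15 min compound pre-incubation before adding ATP (10 uM final). Read-out: AlphaScreen of Ser73-phosphorylated biotin-GST-cJun using HepG2 lysate JNK3 activated by IL-1β and TNFα.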

[7] = target: 3',5'-cyclic-AMP phosphodiesterase 4B (Homo sapiens) (UniProt Q07343); assay: qHTS Assay for Inhibitors of PDE-IV (AID 607; active = well fitted activation curve with a large enough effect in the main read-out, with a control signal flat, not every such curve was filed as active; note: % of control where 0% means no effect)
Method in brief: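 ACTOne HEK293 cells carry a modified cAMP-gated CNG channel and express endogenous PDE4; plated 1000 cells/well, compounds up to 22.9 uM final. Membrane-potential dye fluorescence (ex 535/em 590) was read; parental cells received 10 uM forskolin + 100 uM RO 20-1724.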

[8] = qHTS Assay for Identification of Small Molecule Agonists for Hypoxia Response Element Signaling Pathway (AID 914; active = well fitted activation curve with a large enough effect in the signal ratio, with a control signal flat, not every such curve was filed as active; the % refers to the signal ratio; note: potency is the fitted concentration of half-maximal effect); details: ME-180 HRE-bla reporter, beta-lactamase ratio, CoCl2, 17 h; activation: stronger effect = higher value
Method in brief: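 A beta-lactamase reporter under hypoxia response element control in ME-180 cells served as the system. Compound titrations plus EC50 CoCl2 ran 17 h at 37 degrees Celsius; AC50 values were fitted from %Activity.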

[9] = qHTS Assay for Lipid Storage Modulators (AID 1519; calls by dose curve; for activity change, negative = inhibition: % is set by controls: 0 for no effect and ±100 for the full control effect); details: Drosophila S3 cells, BODIPY lipid droplet/cell ratio, laser cytometry, cells loaded with oleic acid; for activity change, negative = inhibition: at 57.5 µM (top of the series)
Method in brief: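 Cells seeded at 5,000 per well were treated with compounds over a concentration series and loaded with oleic acid (400 uM, as added). Lipid droplet fluorescence (488 nm excitation, 500-530 nm channel) was read by laser-scanning cytometry and normalized to 20 uM Triacsin C.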

[10] = target: Dual specificity protein kinase CLK4 (Homo sapiens) (UniProt Q9HAZ1); assay: qHTS Assay for Inhibitors of CDC-like Kinase 4 (Kinase-Glo Assay) (AID 1770); note: nearly all actives have a fitted effect of over 65% in size; note: potency is the fitted concentration of half-maximal effect
Method in brief: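 Readout: Kinase-Glo luminescence from ATP left after a 4.5 h room-temperature reaction of 25 nM Clk4 with 100 uM RS peptide and 1 uM ATP (final). Buffer: 25 mM Tris pH 7.5, 10 mM MgCl2.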

[11] = target: Dual specificity protein kinase CLK4 (Homo sapiens) (UniProt Q9HAZ1); assay: qHTS Assay for Inhibitors of CDC-like Kinase 4 (ADP-Glo Assay) (AID 1771); note: nearly all actives have a fitted effect of over 70% in size; note: potency is the fitted concentration of half-maximal effect
Method in brief: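 ADP production was read by ADP-Glo luminescence after residual ATP depletion, following 1 h room-temperature reaction of 25 nM Clk4, 1 uM ATP and 100 uM RS peptide with MgCl2, EGTA, DTT and Triton X-100.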

[12] = target: Dual specificity protein kinase CLK4 (Homo sapiens) (UniProt Q9HAZ1); assay: qHTS Assay for Inhibitors of CDC-like Kinase 4 (ADP-FP Assay) (AID 1795);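 note: recombinant human CLK4 phosphorylating RS repeat peptide at 1 µM ATP; % is set by controls: 0 for no effect and ±100 for the full control effect; nearly all actives have a fitted effect of over 60% in size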
Method in brief: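 FP readout: Orange Transcreener ADP2 tracer (4 nM) plus ADP antibody, read after 30 min at room temperature. Kinase step: 6.25 nM Clk4, 100 uM RS peptide, 1 uM ATP, pH 7.5, 1 h.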

[13] = target: Ubiquitin carboxyl-terminal hydrolase 1 (Homo sapiens) (UniProt O94782); assay: Inhibitors of USP1/UAF1: Pilot qHTS (AID 504865);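 note: rhodamine fluorescence freed from ubiquitin-rhodamine substrate followed over time; top concentration of the series differs between compounds; % is set by controls: 0 for no effect and ±100 for the full control effect; nearly all actives have a fitted effect of over 35% in size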
Method in brief: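 1nM USP1/UAF1 + cpd, 15 min RT; start w/ Ub-Rho 150nM final; kinetic FL 480/540 nm, 6 reads q60 s. Buffer 50mM HEPES pH 7.8, 0.5mM EDTA, 1mM TCEP, 0.01% Tween-20, 0.1 mg/ml BSA.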

[14] = Counterscreen qHTS for small molecule stabilizers of the endoplasmic reticulum resident proteome: GLuc-NoTag assay (AID 1508627);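 note: 0% = thapsigargin alone and -100% = DMSO vehicle control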
Method in brief: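 Counterscreen line: SH-SY5Y-GLuc-NoTag cells, treated with compound 19 hr before a 4 hr, 100 nM thapsigargin calcium depletion. Secreted Gaussia luciferase in the medium was measured by luminescence after coelenterazine was added (0.07x final), with cells unlysed.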

[15] = Confirmatory qHTS for small molecule stabilizers of the endoplasmic reticulum resident proteome: Secreted ER Calcium Modulated Protein (SERCaMP) assay (AID 1508628); note: nearly all actives have a fitted effect of over 40% in size; note: potency is the fitted concentration of half-maximal effect
Method in brief: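 Reporter secretion upon ER calcium depletion (100 nM thapsigargin, 4 h, 37C) is measured as medium luminescence with coelenterazine, after 16 h compound pretreatment of SH-SY5Y-GLuc-SERCaMP cells; primary at three concentrations up to 38.3 uM, follow-up at 11 (up to 76.6 uM).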

[16] = Stat Signaling Pathway (AID 446; active = well fitted curve in either direction with a large enough effect, not every such curve was filed as active;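 note: ME-180 cervical cancer cells given 40 pM IL-6 alongside compound; SIE-controlled beta-lactamase reporter measured as 460/530 nm FRET emission ratio; % is set by controls: 0 for no effect and ±100 for the full control effect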); details: ME-180 (cervical carcinoma) SIE beta-lactamase reporter, IL-6 stimulated, 5 h; at 7.69 µM (top of the series) unless noted
Method in brief: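 Compound effects on IL-6-induced STAT reporter activity were measured in ME-180 cells. After overnight culture, cells were co-treated with 40 pM IL-6 for 5 hrs before beta-lactamase substrate loading at room temperature.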

[17] = target: Cytochrome P450 3A4 (Homo sapiens) (UniProt P08684); assay: qHTS Assay for Activators of Cytochrome P450 3A4 (AID 885); note: nearly all actives have a fitted effect of over 65% in size
Method in brief: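 CYP3A4 activity: Luciferin-PPXE O-dealkylation, 25uM substrate, 200mM KPO4, RT throughout. Read-out is luciferase luminescence; higher values reflect activation.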

[18] = measured here: cell count channel max response
[19] = measured here: lipid channel max response

Chain of Ubiquitin carboxyl-terminal hydrolase 1 (Homo sapiens) (O94782 whole entry, looked up): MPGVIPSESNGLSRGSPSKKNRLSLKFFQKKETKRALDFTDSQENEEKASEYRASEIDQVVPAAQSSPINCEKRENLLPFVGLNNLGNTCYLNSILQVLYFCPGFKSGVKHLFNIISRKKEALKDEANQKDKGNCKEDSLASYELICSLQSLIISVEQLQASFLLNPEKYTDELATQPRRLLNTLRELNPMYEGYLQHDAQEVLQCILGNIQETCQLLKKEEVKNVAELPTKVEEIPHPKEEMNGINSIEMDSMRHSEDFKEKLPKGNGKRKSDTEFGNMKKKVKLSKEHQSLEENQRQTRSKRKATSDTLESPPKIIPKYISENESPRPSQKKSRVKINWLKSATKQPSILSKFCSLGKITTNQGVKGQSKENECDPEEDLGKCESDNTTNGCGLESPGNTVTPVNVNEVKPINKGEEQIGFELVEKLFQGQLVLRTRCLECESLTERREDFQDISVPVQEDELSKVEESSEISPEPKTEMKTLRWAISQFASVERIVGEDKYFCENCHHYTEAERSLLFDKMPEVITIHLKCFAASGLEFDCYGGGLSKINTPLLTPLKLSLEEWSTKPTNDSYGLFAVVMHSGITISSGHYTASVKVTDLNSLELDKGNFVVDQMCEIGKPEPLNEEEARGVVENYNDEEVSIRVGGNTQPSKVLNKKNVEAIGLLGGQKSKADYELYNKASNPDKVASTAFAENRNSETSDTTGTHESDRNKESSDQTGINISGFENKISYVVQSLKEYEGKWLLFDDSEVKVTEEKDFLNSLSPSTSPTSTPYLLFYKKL
Chain of Glucocorticoid receptor (Homo sapiens) (P04150 whole entry, looked up, the tested form may be a part): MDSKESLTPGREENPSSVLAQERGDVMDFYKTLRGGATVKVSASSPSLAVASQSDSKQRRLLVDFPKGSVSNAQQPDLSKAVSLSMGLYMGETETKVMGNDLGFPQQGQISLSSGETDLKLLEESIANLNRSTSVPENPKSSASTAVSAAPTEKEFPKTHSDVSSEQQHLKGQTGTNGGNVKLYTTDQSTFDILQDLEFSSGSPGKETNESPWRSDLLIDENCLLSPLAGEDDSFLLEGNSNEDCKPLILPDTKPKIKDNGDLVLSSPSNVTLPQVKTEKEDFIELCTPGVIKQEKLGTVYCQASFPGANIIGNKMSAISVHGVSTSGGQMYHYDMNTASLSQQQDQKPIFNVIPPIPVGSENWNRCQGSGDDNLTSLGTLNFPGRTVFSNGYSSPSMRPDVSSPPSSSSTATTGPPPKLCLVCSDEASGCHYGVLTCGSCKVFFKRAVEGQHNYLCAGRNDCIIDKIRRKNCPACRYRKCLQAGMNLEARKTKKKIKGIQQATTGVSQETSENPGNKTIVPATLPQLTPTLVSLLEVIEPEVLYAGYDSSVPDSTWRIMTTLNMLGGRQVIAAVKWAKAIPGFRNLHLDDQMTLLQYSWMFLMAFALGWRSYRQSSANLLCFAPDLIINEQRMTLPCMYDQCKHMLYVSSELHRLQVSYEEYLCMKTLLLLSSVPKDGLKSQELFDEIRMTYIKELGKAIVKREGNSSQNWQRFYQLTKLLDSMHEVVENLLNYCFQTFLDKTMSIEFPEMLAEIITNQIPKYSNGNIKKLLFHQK
Chain of 3',5'-cyclic-AMP phosphodiesterase 4B (Homo sapiens) (Q07343 whole entry, looked up): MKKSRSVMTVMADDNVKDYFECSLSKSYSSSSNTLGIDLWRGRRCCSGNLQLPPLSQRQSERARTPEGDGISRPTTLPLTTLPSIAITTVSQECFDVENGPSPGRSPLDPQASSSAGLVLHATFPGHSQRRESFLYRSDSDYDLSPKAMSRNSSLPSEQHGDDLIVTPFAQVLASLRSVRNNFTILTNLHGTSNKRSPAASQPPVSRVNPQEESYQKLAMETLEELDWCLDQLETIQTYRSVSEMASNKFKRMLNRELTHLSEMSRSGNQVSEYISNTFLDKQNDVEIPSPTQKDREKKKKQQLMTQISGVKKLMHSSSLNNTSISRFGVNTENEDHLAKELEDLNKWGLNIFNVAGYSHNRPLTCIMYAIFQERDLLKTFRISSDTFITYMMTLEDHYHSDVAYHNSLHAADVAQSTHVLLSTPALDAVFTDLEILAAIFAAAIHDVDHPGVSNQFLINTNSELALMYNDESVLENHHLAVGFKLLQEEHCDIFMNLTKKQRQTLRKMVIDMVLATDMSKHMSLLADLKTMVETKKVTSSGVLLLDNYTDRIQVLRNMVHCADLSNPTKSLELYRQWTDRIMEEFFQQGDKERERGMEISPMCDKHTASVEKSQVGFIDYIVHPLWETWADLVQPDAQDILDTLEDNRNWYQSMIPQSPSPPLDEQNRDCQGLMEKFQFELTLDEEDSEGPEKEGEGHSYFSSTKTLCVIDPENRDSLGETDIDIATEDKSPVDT
Chain of Dual specificity protein kinase CLK4 (Homo sapiens) (Q9HAZ1 whole entry, looked up): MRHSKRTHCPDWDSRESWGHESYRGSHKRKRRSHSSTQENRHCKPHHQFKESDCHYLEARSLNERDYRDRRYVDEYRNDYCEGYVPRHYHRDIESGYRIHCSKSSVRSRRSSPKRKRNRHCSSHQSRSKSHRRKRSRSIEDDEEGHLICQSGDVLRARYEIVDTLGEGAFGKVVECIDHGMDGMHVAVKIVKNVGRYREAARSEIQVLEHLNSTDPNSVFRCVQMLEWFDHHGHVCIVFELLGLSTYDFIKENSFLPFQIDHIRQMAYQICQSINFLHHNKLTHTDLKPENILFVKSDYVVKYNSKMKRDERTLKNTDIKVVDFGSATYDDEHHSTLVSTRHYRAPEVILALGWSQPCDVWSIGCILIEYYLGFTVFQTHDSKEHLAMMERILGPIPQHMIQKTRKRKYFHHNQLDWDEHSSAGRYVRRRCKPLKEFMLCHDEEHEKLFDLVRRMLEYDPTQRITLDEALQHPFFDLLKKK
Chain of Lysosomal acid glucosylceramidase (Homo sapiens) (P04062 whole entry, looked up): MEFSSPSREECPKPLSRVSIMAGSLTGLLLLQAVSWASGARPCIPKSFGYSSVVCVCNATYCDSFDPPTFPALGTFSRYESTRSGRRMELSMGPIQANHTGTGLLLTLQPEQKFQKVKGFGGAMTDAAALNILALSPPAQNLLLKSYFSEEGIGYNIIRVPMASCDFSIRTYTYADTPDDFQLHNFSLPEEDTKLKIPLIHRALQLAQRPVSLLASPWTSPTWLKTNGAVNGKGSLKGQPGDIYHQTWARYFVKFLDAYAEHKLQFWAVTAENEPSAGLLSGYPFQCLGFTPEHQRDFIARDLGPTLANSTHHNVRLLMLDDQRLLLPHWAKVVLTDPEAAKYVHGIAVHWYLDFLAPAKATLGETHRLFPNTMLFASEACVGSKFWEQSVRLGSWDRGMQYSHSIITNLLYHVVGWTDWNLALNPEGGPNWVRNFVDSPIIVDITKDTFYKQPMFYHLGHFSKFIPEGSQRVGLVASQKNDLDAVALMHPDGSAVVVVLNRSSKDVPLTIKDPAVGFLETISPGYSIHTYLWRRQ
Chain of Cytochrome P450 1A2 (Homo sapiens) (P05177 whole entry, looked up): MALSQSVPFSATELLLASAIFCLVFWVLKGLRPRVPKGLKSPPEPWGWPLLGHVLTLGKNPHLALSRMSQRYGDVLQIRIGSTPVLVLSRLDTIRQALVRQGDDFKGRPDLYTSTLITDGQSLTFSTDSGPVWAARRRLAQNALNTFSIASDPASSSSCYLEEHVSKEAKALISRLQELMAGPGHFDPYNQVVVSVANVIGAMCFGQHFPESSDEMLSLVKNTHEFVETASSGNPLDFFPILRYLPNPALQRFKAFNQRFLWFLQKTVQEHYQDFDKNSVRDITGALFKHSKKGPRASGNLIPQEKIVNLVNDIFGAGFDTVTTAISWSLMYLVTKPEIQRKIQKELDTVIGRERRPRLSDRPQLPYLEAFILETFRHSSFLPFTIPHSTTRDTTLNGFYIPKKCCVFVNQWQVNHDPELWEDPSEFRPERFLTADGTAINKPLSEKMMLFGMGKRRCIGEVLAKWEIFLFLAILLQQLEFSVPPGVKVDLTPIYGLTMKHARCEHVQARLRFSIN
Chain of Cytochrome P450 3A4 (Homo sapiens) (P08684 whole entry, looked up): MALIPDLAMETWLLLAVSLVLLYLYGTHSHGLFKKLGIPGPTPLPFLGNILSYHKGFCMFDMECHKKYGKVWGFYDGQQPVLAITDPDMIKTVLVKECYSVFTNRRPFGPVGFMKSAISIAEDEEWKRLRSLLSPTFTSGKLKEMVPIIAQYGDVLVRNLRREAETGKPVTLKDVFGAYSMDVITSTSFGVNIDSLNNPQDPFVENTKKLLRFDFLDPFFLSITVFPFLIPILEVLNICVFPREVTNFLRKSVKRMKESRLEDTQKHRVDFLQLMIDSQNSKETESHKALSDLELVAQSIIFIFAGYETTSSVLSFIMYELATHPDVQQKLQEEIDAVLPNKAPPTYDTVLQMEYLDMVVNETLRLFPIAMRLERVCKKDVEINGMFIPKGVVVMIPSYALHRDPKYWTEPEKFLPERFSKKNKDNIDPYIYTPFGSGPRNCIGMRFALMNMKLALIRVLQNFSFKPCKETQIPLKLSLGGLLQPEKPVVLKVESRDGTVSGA

COc1ccc(-c2nc3cnc(N4CCN(C)CC4)nc3n(-c3ccc(OC)cc3)c2=O)cc1
inactive: Potency [1] > 11.4 µM | activity change, negative = inhibition [2] 41.4% | Potency [4] > 9.22 µM | Potency [5] > 46 µM | outcome [6] | Potency [7] | activity change, negative = inhibition [9] 3.89% | Potency [10] | Potency [11] | Potency [12] | Potency [13] | Potency [14] | Potency [15]
active: Potency [3] 15.8 µM | Potency [8] 3.16 µM
28.9%: max response [9, 18]
29.8%: max response [9, 19]

O=C(O)/C=C/C(=O)Nc1ccc(OC(F)(F)Cl)cc1
inactive: Potency [14] | Potency [15]

COc1ccc(-c2nc3cnc(N4CCNCC4)nc3n(-c3ccc(OC)cc3)c2=O)cc1
inactive: Potency [1] > 11.4 µM | Potency [4] > 9.22 µM | Potency [5] > 46 µM | outcome [6] | Potency [7] | activity change, negative = inhibition [9] 1.3% | Potency [10] | Potency [11] | Potency [12] | Potency [13] | Potency [15]
15.1%: max response [9, 19]
15%: max response [9, 18]

O=c1c(-c2cc(F)cc(F)c2)nc2cnc(N3CCNCC3)nc2n1-c1ccccc1
active: Potency [10] 15.8 µM | Potency [11] 22.4 µM
4.03%: max response [9, 19]
inactive: Potency [1] > 11.4 µM | Potency [4] > 9.22 µM | Potency [5] > 46 µM | outcome [6] | Potency [7] | activity change, negative = inhibition [9] 4.01% | Potency [13] | Potency [14]
3.1%: max response [9, 18]

O=c1cnc2cnc(N3CCNCC3)nc2n1Cc1cccs1
inactive: Potency [1] > 11.4 µM | activity change, negative = inhibition [2] -4.82% | activity, negative = inhibition [16] 0.322% | Potency [4] > 9.22 µM | Potency [5] > 46 µM | outcome [6] | Potency [7] | Potency [17] | Potency [14]
active: Potency [15] 31.6 µM

COCCn1c(=O)c(-c2ccc(OC)cc2)nc2cnc(N3CCNCC3)nc21
active: Potency [3] 6.31 µM
inactive: Potency [1] > 11.4 µM | Potency [4] > 9.22 µM | Potency [5] > 46 µM | Potency [7] | Potency [17] | Potency [14] | Potency [15]
